The entries come from a sample that favours hits as a whole.
PDI inh: inhibitors of human PDI, primary screen, biochemical, turbidity, single point, plate reader | Protein disulfide-isomerase (Homo sapiens), P07237 | PDI insulin aggregation turbidity, A650, 90 min | inhibition, % at 10 µM | 350,000 compounds, 0.052% hits;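 active means mean inhibition across replicates of 30% or more, whatever share of single replicates reach that level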
Target sequence (P07237 whole entry, looked up): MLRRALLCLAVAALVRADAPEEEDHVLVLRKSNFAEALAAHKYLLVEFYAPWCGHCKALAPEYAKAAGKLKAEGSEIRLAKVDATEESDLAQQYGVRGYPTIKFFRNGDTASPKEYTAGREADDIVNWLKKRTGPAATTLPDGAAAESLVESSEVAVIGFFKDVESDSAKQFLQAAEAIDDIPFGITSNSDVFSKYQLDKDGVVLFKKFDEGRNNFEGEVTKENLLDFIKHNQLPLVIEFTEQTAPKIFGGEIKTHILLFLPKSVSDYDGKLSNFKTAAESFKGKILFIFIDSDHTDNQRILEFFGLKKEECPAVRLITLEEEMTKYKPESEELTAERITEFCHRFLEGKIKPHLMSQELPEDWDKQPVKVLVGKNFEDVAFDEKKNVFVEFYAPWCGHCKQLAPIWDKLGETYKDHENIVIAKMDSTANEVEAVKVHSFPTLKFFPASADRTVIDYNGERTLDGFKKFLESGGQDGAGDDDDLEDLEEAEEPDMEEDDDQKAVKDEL
CendR NRP1 mod: modulators of CendR peptide binding to NRP-1, primary screen, biochemical, fluorescence polarization, uHTS. Neuropilin-1 (Homo sapiens), O14786. FAM-RPARPAR peptide binding to NRP-1. inhibition, % at 25 µM. 360,000 compounds, 0.85% hits. AID 602438, 2012;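 active means inhibition or corrected inhibition above about 18%, plus a signal ratio from 0.5 to 1.5, limit read from the data, passing the limit was not always enough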
ARNT TACC3 PPI: disruptors of ARNT/TACC3 protein interaction, primary screen, biochemical, AlphaScreen, single concentration; inhibition, % at 9.99 µM; AlphaScreen His-ARNT PAS-B/GST-TACC3 binding, luminescence; TACC3 fragment carries E629A point mutation; 390,000 compounds, 0.66% hits; Transforming acidic coiled-coil-containing protein 3 (Homo sapiens), Q9Y6A5; AID 623870, 2012;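 active means mean inhibition of replicates at least 50% and at least half of replicates each reaching 50%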;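 further: 0% = complete ARNT plus TACC3 wells and 100% = ARNT alone without TACC3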
PglD inh: C. jejuni PglD acetyltransferase inhibitors, primary screen, biochemical, DTNB colorimetric, single point; 360,000 compounds, 0.098% hits; inhibition, % at 12.5 µM; UDP-N-acetylbacillosamine N-acetyltransferase PglD (Campylobacter jejuni); purified PglD enzyme, DTNB colorimetric CoA detection; in the data active means inhibition above about 16%, passing the limit was not always enough
ALR H2O2 inh: inhibitors of human ALR sulfhydryl oxidase, primary screen, biochemical, H2O2 detection, HRP-luminol luminescence, single point | FAD-linked sulfhydryl oxidase ALR (Homo sapiens), P55789 | purified ALR, DTT oxidation | inhibition, % (no concentration beside the values) | 290,000 compounds, 3.8% hits;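 active means mean replicate inhibition above about 79%, with every replicate also reaching it, limit read from the data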
ERp5 inh: inhibitors of ERp5-driven insulin aggregation, primary screen, biochemical, turbidity, absorbance 650 nm, single point; Protein disulfide-isomerase A6 (Homo sapiens), Q15084; 90 min; inhibition, % at 9.99 µM; 350,000 compounds, 0.05% hits; AID 651711, 2012;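 active means mean replicate inhibition above about 25%, with every replicate also reaching it, limit read from the data, passing the limit was not always enough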
An asterisk follows results filed as active; . = no result shown.

SMILES	PDI inh	CendR NRP1 mod	ARNT TACC3 PPI	PglD inh	ALR H2O2 inh	ERp5 inh
CCN(CC)CCNC(=O)CS(=O)Cc1nc(-c2ccccc2Cl)oc1C (stereo unspecified)	-4	-6	-2	-1	99*	.
COc1ccc(NC(=O)c2cc([N+](=O)[O-])ccc2NC(=O)CNCc2ccccn2)c(OC)c1	-2	8	46*	-11	.	2
C[C@@H]1CN([C@H](C)CO)C(=O)Cc2cc(NC(=O)Nc3cccc4ccccc34)ccc2O[C@@H]1CN(C)C(=O)Nc1cccc2ccccc12	.	.	23	4	.	52*
C[C@@H]1CCCCO[C@H](CN(C)Cc2ccccc2)[C@@H](C)CN([C@@H](C)CO)C(=O)c2cc(NC(=O)CCC(F)(F)F)ccc2O1	.	.	3	1	.	1
C[C@@H]1CN([C@H](C)CO)C(=O)Cc2cc(NC(=O)C3CCCCC3)ccc2O[C@H]1CN(C)Cc1ccc(C(=O)O)cc1	.	.	-5	6	.	0
COc1cc2ccc(CC(N)=O)cc2cc1OC	1	37*	.	6	.	8
C[C@@H]1CN([C@H](C)CO)S(=O)(=O)c2ccc(-c3cccc(C#N)c3)cc2O[C@@H]1CN(C)C(=O)c1ccncc1	.	.	0	0	.	8
N=C1/C(=C\c2ccc(OC(=O)c3ccc(F)cc3)cc2)C(=O)N=C2SC(N3CCOCC3)=NN12	3	-36	-1	2	95*	6
O=C(Nc1nnc(SCc2cccnc2)s1)C1CC(=O)N(c2ccc(F)cc2)C1 (stereo unspecified)	-1	-7	-5	-6	97*	-1
CN1CCN(C(=O)C[C@@H]2CC[C@H]3[C@@H](COc4ccc(NC(=O)c5cscn5)cc4C(=O)N3C)O2)CC1	.	.	-2	-1	.	-3
C[C@H](CO)N1C[C@H](C)[C@@H](CN(C)CC2CCCC2)Oc2ncc(-c3ccc(C#N)cc3)cc2C1=O	.	.	-8	-1	.	5
Cc1ccc(N(C)S(=O)(=O)c2cccc(C(=O)Nc3nnc(C4CC4)s3)c2)cc1	-1	-12	1	.	95*	-3
COc1ccc(NC(=O)Nc2ccc3c(c2)CC(=O)N([C@H](C)CO)C[C@@H](C)[C@H](CN(C)S(=O)(=O)c2ccc(Cl)cc2)O3)cc1	.	.	.	.	.	5
CC(C)(C)NC(=O)CCN(/N=C/c1ccc([N+](=O)[O-])o1)C1=NS(=O)(=O)c2ccccc21	6	-45	79*	-21	-62	0
CCC(=O)N1[C@@H]2c3cccc(=O)n3C[C@@H]2[C@@H](CO)[C@@H]1C(=O)NC1CCCCC1	.	.	1	1	.	-7
CCOC(=O)c1ccc(N=Cc2nc(-c3ccccc3)oc2OC(C)=O)cc1	-3	-18	5	-4	94*	.
c1ccc(Nc2ccccc2Nc2ccccn2)nc1	-1	8	3	.	89*	3
O=C(C[C@H]1CC[C@H]2[C@@H](COC[C@H](O)CN2Cc2nccs2)O1)NCc1ccc(F)cc1	.	.	-7	2	.	-3
C=CCN1c2ccccc2[C@]23C[C@@H](C(=O)OC)N=C2NC(C(=O)OC)=C(C(=O)OC)[C@H]13	-2	33*	-1	1	10	1
COc1ccc(N2CCN(C(=O)CCN3C(=S)NC(C)(C)CC3C)CC2)cc1 (stereo unspecified)	-5	-3	3	1	88*	4
NS(=O)(=O)c1ccc(NC(=O)CSC2=NC(=O)C(c3ccccc3)C(=O)N2)cc1 (stereo unspecified)	5	7	-7	1	99*	.
Oc1ccc(NC(=S)Nc2ccc(F)cc2)cc1	0	12	.	13	98*	2
COc1ccccc1N1CCN(CC(O)COCCOc2ccc(Br)cc2)CC1 (stereo unspecified)	9	-9	0	.	.	-6
CCC(=O)N1C[C@H](C)[C@@H](OC)CN(C)C(=O)c2cc(NC(=O)NC3CCCC3)ccc2OC[C@H]1C	.	.	.	.	.	0
COc1ccc(-c2cn(CC[C@@H]3CC[C@H](NC(=O)NC(C)C)[C@@H](CO)O3)nn2)cc1	.	.	-6	2	.	-6
SMILES	PDI inh	CendR NRP1 mod	ARNT TACC3 PPI	PglD inh	ALR H2O2 inh	ERp5 inh
C[C@H](CO)N1C[C@H](C)[C@@H](CN(C)C(=O)Nc2cccc3ccccc23)Oc2ccc(NC(=O)C3CC3)cc2C1=O	.	.	-15	0	.	3
COc1ccc2[nH]c(C(=O)O)c(CCNC(C)=O)c2c1	20	5	-7	2	.	.
Cc1ccc(NC2c3ncccc3C(=O)N2Cc2ccc(F)cc2)cc1 (stereo unspecified)	5	0	-18	0	97*	4
CCC(C)c1ccc(O)c(NC(=O)c2cccnc2)c1 (stereo unspecified)	5	-3	-4	.	95*	.
CCOC(=O)N1CCC(NC(=O)CSCc2nc(-c3sccc3C)oc2C)CC1	.	-8	-1	-1	.	.
COc1cc(/C=C/C(=O)OCC(=O)Nc2ccc3c(c2)OCCO3)ccc1O	4	5	0	4	81*	.
O=C(O)CC/C(=C\c1ccccc1[N+](=O)[O-])c1nc2ccccc2s1	-3	-12	-3	-3	97*	-2
CCc1c(C)[nH]n(-c2nc(-c3ccccc3)cs2)c1=O	-1	-1	-3	.	97*	3
Cc1ccc(-c2nnc(SCC(=O)N3CCOCC3)nc2-c2ccc(C)cc2)cc1	2	-1	15	.	95*	.
CO[C@H]1CN(C)C(=O)c2cc(NC(=O)Nc3ccc(Cl)cc3)ccc2OC[C@@H](C)N(C(=O)Nc2c(C)noc2C)C[C@@H]1C	.	.	4	7	.	.
Cc1cc(C(=O)N2CCN(c3ccc(F)cc3)CC2)on1	.	7	-6	-3	97*	6
CCOC(=O)[C@H](Cc1c[nH]c2ccccc12)NC(=O)CN=[N+]=[N-]	.	.	.	.	.	5
O=C(NCC1CCCO1)c1nn2c(C(F)(F)F)cc(-c3ccco3)nc2c1Cl (stereo unspecified)	4	1	7	-1	.	0
O=C(CN1C(=O)NC2(CCCCC2)C1=O)Nc1ccc(N2CCCCC2)cc1	-7	-16	12	-2	93*	1
CN1CCc2cccc3c2C1Cc1ccc(O)c(O)c1-3 (stereo unspecified)	-1	2	5	-1	98*	4
Fc1ccc(CNc2nc(-c3ccco3)cc(C(F)(F)F)n2)cc1	1	-17	-7	-1	40	.
Cc1cc(SCNC(=O)c2ccccc2)ncn1	-5	-7	-10	-8	94*	-6
C[C@H]1CN([C@@H](C)CO)C(=O)c2cccc(NC(=O)c3ccc(-c4nccs4)cc3)c2O[C@H]1CN(C)S(=O)(=O)c1cccs1	.	.	-2	5	.	4
c1ccc2sc(N3CCOCC3)nc2c1	-2	18	1	-5	-2	.
CNC[C@H]1Oc2ccc(NC(=O)Nc3ccc(F)cc3)cc2CC(=O)N([C@@H](C)CO)C[C@@H]1C	.	.	-3	-1	.	-5
O=C(C[C@H]1C[C@@H]2c3cc(NC(=O)Nc4ccc(F)cc4)ccc3O[C@@H]2[C@@H](CO)O1)NCC(F)(F)F	.	.	-9	5	.	-2

From PubChem
